Assay outcomes: PubChem, National Center for Advancing Translational Sciences (NCATS)
PNC assembly inh: perinucleolar compartment assembly inhibition; PC3M PTB-GFP, PNC prevalence imaging, 16 h; stronger effect = lower value; activity change (PNC), negative = inhibition, % at 10 µM; 3.1% of 140,000 active;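 active means readout at or below -70, meaning at least 70% loss of cells showing the perinucleolar compartment, a nuclear body marking cancer cells; inconclusive means readout between -30 and a set limit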;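 further: plate controls were DMSO wells for no effect and camptothecin positive control wells for full effect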
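Read-out is percentage of cells bearing a perinucleolar compartment, from automated 20x imaging of fixed, Hoechst-stained PC3M PTB-GFP cells. Cells were seeded 4 h, then exposed 16 h to compound (23 nl of library stock) in duplicate plates.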
HPGD inh: inhibitors of human 15-hydroxyprostaglandin dehydrogenase (HPGD) | P15428 | purified HPGD, NADH fluorescence kinetic, PGE2 substrate | Potency, µM, inactives show at the highest dose activity change, negative = inhibition, actives largely listed as inhibitors | 4.3% of 150,000 active | AID 894; further: potency means the concentration at half of the fitted maximal effect
Target sequence (P15428 whole entry, looked up): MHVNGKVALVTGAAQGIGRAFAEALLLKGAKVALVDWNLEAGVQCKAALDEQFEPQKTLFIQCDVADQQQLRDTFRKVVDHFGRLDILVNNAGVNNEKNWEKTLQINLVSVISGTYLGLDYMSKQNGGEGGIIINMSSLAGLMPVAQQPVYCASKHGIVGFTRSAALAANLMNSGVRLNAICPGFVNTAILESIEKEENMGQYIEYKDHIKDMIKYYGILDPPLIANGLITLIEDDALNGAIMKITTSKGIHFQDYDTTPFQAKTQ
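NADH formation kinetics: reaction with 30 uM PGE2 and 1 mM NAD+ (final), 20 nM enzyme, Tris-HCl pH 8 with Tween 20, after 15 min compound preincubation at room temperature. Fluorescence change, last versus first of five reads.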
ALDH1A1 inh: inhibitors of human aldehyde dehydrogenase 1A1 | 7.3% of 220,000 active | Purified ALDH1A1, NADH fluorescence, propionaldehyde substrate | P00352 | Potency, µM (series often up to 75.3 µM), inactives show top-dose activity, negative = inhibition, usual class: inhibitors;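 further: potency means the concentration at half of the fitted maximal effect; plate controls were no enzyme wells and a reference inhibitor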
Active calls of the source: *; ? = inconclusive; . = not tested or not shown; [ ] = another dose, or the depositor's remark. The list is not random: actives were taken first. Their share in the collection is about 11%. Unless noted, the call rests on the fitted dose curve; in most records, active means well fitted inhibition curve with a large enough effect (not every such curve was filed as active); inconclusive means small, poorly fitted or top-dose-only effect, or another doubt; inactive means no such curve, though single readings can be large or run the other way. Unless noted, on the % scale 0 is the no-effect control and ±100 the full control effect.

SMILES	PNC assembly inh	HPGD inh	ALDH1A1 inh
COC(=O)c1cc2oc3ccccc3c2n1CC(=O)N1CCCc2ccccc21	7	-20%	4%
Cc1ccc2oc(-c3cccc(NC(=S)NC(=O)/C=C/c4ccco4)c3)nc2c1	-15	-29%	?
CN(C)S(=O)(=O)c1ccc(/C(O)=C2/C(=O)C(=O)N(Cc3cccnc3)C2c2ccco2)cc1 (centres undefined)	-10	-12%	?
CCc1nc(SCC(=O)N2CCC(Cc3ccccc3)CC2)c2c(=O)n(C)c(=O)n(C)c2n1	40	-10%	1%
COc1ccc(C2C(C(=O)N3CCCCC3)CCC(=O)N2c2cc(OC)c(OC)c(OC)c2)cc1 (centres undefined)	-29	-7%	7%
CC(N)(C(=O)O)c1cccc(CC(=O)O)c1 (centres undefined)	.	.	-7%
O=[N+]([O-])c1cccc(/C=N/n2cnnc2)c1O	31	-11%	-4%
CCCSc1nnc2[nH]c(=O)cc(N)n12	77	-8%	5%
O=C(CN1C(=O)c2ccccc2C1=O)Nc1ccccc1N1CCOCC1	.	.	-2%
CC(C)n1cc(/C=C2/NC(=O)N(c3cccc(Cl)c3)C2=O)c2ccccc21	-100*	-20%	?
CC(C)(C)c1ccc(S(=O)(=O)O/N=C2/CCCCC2c2ccc([N+](=O)[O-])cc2[N+](=O)[O-])cc1 (centres undefined)	21	-18%	5.6µM*
CC1(C)CC(=O)C2=C(C1)OC(N)=C(C#N)C2Cc1ccccc1 (centres undefined)	?	-1%	-12%
COc1ccccc1Nc1n[nH]c(=S)s1	.	.	3.5µM*
O=C(Nc1ccc(N2CCOCC2)nc1N1CCOCC1)c1cccc(C(F)(F)F)c1	.	.	1%
COc1cccc2c1OC1(C)CC2/C(=C(\C)O)C(=O)N1 (centres undefined)	-27	-5%	4%
COc1ccccc1-c1ccc(Nc2cccc(C(F)(F)F)c2)nn1	-15	-6%	0%
Cc1cc2c(c(=O)o1)C(C13C=CC(CC1)C3)C(C#N)=C(N)O2 (centres undefined)	-5	-4%	-10%
CCCCc1n[nH]c2c1/C(=N/O)CC(c1ccccc1)C2 (centres undefined)	34	2.5µM*	-2%
COc1ccc(Br)cc1C1SCCN1S(C)(=O)=O (centres undefined)	20	-8%	-3%
O=C(Cc1ccccc1)NCC(=O)OCc1ccc([N+](=O)[O-])cc1	-21	-11%	7%
COC(=O)C(NC=O)C(O)(Cc1ccccc1)C(F)(F)F (centres undefined)	-15	2%	8%
COc1ccc(CC(=O)NCc2n[nH]c(=S)n2-c2cccc(C)c2)cc1	.	.	2%
O=C(O)c1ccc2c(c1)C(=O)N(c1ncccn1)C2=O	29	-4%	10%
CC1CCCCN1C(=O)CSc1nc2ccsc2c(=O)n1Cc1ccccn1 (centres undefined)	50	-13%	16µM*
Cc1ccsc1/C=N/n1c(-c2cc(-c3ccccc3)n[nH]2)n[nH]c1=S	.	.	-2%
SMILES	PNC assembly inh	HPGD inh	ALDH1A1 inh
COc1ccc(-c2noc(-c3ccc(Cl)cc3[N+](=O)[O-])n2)cc1OC	?	18µM*	-8%
Cc1ccc(C2CC(c3cccs3)=NN2C(=O)CSC2=NN3CCCC(=O)N=C3S2)cc1 (centres undefined)	-21	-27%	28µM*
CCOCCCNc1nc(=S)[nH]c2cc(OC)c(OC)cc12	-13	-6%	6%
CC(C)n1c(N2CCN(C(=O)c3cccs3)CC2)nc2ccccc21	?	1%	?
O=C(Nc1nc2ccccc2[nH]1)c1cc2ccccc2o1	.	.	1%
CCn1cnc2sc(C(=O)Oc3ccc(Br)cc3)c(C)c2c1=O	.	.	14%
COc1ccc(OC)c(NC2=NC3(CCCCC3)N=C(N)N2)c1	29	-6%	2%
CCN(CC)c1ccc(N=Cc2ccc(N(CC)CC)cc2O)cc1	?	-7%	1.8µM*
CCCCC1CC1C(=O)Nc1ncc2c(n1)CC(C)(C)CC2=O (centres undefined)	?	-11%	?
O=c1c2ccccc2nc(N2CCN(c3ccccc3)CC2)n1Cc1ccccc1	-13	-29%	?
COc1ccccc1OCC(=O)N1CCN(c2ccccc2OC)CC1	?	-14%	4%
CN(CCO)CCOCCOc1cccc2ccccc12	.	.	14µM*
COC(=O)C/C=C\[C@H](C)[C@@H](OCc1ccccc1Br)C(C)C	.	.	1%[13.5 µM]
O=C(NCc1ccc2c(c1)OCO2)C1CCC(CNS(=O)(=O)c2cccc3nsnc23)CC1 (centres undefined)	?	-2%	?
Cc1ccc(-n2c(O)c(/C=N/NC(=O)C3COc4ccccc4O3)c3ccccc3c2=O)cc1 (centres undefined)	35	-23%	?
N=c1sc2ccccc2n1CCS (tested in a mixture with another compound)	.	-11%	?
COc1ccc(NC(=S)NNC(=O)c2ccccc2OC(F)F)cc1	?	-18%	-3%
CC(=O)N1CCc2c(sc3c2c(=O)n(-c2ccccc2)c(=O)n3Cc2ccccc2Cl)C1	-114*	-8%	-14%
COC(=O)[C@H](CCSC)NC(=O)Nc1ccc(C(C)=O)cc1	?	-7%	0%
CC(=O)Nc1ccc(OC(=O)c2ccccc2O)cc1	.	?	6%
O=C(Nc1cccnc1)NC1CCCCC1	.	.	0%
CC(C)CC(=O)NC(=S)Nc1ccccn1	-7	-28%	1%
O=C(Nc1ccccc1)Nc1cccc(C(F)(F)F)c1	.	.	-2%
O=C(Nc1sc2c(c1C(=O)O)CCC2)c1ccccc1	-11	18µM*	6%
CCn1ncc(CN2CCCC(CNC(=O)c3ccc(F)cc3)C2)c1C (centres undefined)	.	.	5%
SMILES	PNC assembly inh	HPGD inh	ALDH1A1 inh
O=C(O)C1CCCCC1C(=O)Nc1ccccc1F (centres undefined)	3	-5%	20µM*
CC(=O)Nc1ccc(S(=O)(=O)N2CCc3nc(-c4ccccc4)c4c(c3C2)CO[C@@H](C)C4)cc1	.	-6%	7%[13.5 µM]
CC(C(=O)O)N1C(=O)/C(=C/C=C/c2ccco2)SC1=S (centres undefined)	-29	16µM*	-16%
COc1ccc(/C=N/OCC(=O)NC(c2ccccc2)c2ccccc2)cc1OC	?	-12%	-5%
Cn1cccc1C(=O)OCC(=O)c1cc2ccccc2o1	3	28µM*	?
COC(=O)c1ccc2nc(NC(=O)C3CCCCC3)sc2c1	.	.	25µM*
S=c1[nH]nc(-c2ccc(Br)o2)n1Cc1ccccc1	-11	28µM*	1.4µM*
O=c1[nH]c2ccc(Br)cc2c(-c2ccccc2)c1CN1CCOCC1	-90*	-13%	?
Cc1ccccc1NC(=O)CSc1nc(N)c2c3c(sc2n1)CSC(C)(C)C3	-2	?	-9%
[O-]/[N+](=C/c1ccc(F)cc1)c1ccc(Cl)cc1	-27	-15%	6.3µM*
Cc1cc(C)nc(SCc2cc(=O)c(OC(=O)c3ccc(S(=O)(=O)N(C)C)cc3)co2)n1	?	-28%	1%
COc1ccccc1N1CCN(C(=O)/C=C/c2cccs2)CC1	-16	-14%	?
CC(Oc1ccc(C(C)(C)C)cc1)c1ccnc2nc(/N=C/N(C)C)nn12 (centres undefined)	0	?	?
